Here are results for 38 molecules from PubChem BioAssay AID1645887 (National Center for Advancing Translational Sciences (NCATS), 2021).

Each structure is given as a SMILES string. Several values for one entry are separate records, joined by “and”; a condition that tells them apart may be missing. Identical values can stand only once. In all, about 16,000 compounds went through this assay and about 40 (0.2%) were called active. Not shown: some 1% with an inconclusive outcome. Only a selection was taken, and actives are over-represented in it overall. A number with no mark means an inactive call. Calls come from the whole dose curve; as a rule, active = well fitted activation curve with a large enough effect; inconclusive = small, poorly fitted or top-dose-only effect, or another doubt; inactive = no such curve, though single readings can be large or run the other way.
% is set by controls: 0 for no effect and ±100 for the full control effect; potency is the fitted concentration of half-maximal effect.

Sequence of Rap guanine nucleotide exchange factor 4 (Homo sapiens) (Q8WZA2 whole entry, looked up): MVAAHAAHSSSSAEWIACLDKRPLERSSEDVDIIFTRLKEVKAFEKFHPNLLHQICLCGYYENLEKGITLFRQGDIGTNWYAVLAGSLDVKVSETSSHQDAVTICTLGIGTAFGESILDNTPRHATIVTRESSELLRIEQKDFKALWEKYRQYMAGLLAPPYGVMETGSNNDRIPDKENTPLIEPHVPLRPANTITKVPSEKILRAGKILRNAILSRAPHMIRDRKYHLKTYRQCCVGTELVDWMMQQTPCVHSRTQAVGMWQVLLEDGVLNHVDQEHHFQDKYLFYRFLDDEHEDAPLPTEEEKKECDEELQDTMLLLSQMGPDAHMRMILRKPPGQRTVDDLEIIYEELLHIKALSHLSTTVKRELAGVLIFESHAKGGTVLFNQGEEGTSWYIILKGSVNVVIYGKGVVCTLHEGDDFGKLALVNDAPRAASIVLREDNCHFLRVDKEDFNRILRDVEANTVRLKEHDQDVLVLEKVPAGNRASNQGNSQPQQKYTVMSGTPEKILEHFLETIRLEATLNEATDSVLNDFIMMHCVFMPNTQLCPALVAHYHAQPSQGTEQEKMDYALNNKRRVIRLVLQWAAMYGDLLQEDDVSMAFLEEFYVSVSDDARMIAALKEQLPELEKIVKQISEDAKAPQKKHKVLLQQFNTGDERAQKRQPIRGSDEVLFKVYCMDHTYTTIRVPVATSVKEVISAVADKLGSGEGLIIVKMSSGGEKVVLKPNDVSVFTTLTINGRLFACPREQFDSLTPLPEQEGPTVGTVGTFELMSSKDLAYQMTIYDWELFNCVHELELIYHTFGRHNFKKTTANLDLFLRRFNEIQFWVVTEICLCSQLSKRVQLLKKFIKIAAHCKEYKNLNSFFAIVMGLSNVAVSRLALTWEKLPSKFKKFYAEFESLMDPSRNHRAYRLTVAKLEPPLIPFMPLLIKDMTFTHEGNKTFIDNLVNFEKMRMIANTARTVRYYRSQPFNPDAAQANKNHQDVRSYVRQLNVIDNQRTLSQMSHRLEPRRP

In this assay the target is Rap guanine nucleotide exchange factor 4 (Homo sapiens) (UniProt Q8WZA2). Kind of assay: Validation qHTS for agonist of cAMP-regulated guanine nucleotide exchange factor 4 (EPAC2).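 For activation: exchange makes BODIPY-GDP fluorescence drop when released from Rap1B; series mostly up to about 150 µM.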 The conditions noted are these: EPAC2 Rap1B BODIPY-GDP exchange, fluorescence; activation: stronger effect = higher value. The source says:
Principle Investigator: Xiaodong Cheng Ph.D.
The University of Texas Medical Branch, […], TX
In multi-cellular eukaryotic organisms, the effects of cAMP are transduced by two ubiquitously-expressed intracellular cAMP receptors, the classic protein kinase A/cAMP-dependent protein kinase (PKA/cAPK) and the more recently discovered exchange protein directly activated by cAMP/cAMP-regulated guanine nucleotide exchange factor (EPAC/cAMP-GEF). Both PKA and EPAC are ubiquitously expressed in all tissues, and an increase in intracellular cAMP levels will lead to the activation of both PKA and EPAC. Therefore, careful dissections of the individual role and relative contribution of EPAC and PKA within the overall cAMP signaling in various model systems are critical for further elucidating the mechanism of cAMP signaling. To date no EPAC-specific antagonists and agonist, as well as isoform-specific agonists have been reported, and developing EPAC-specific pharmacological probes to determine the physiological functions that EPAC play in the overall cAMP-mediated signaling remains a major challenge within the research field. Furthermore, identified regulators of EPAC may lead to new mechanism-based therapeutic strategies specifically targeting the EPAC / cAMP-signaling components as EPAC has been implicated to play important roles in major human pathological conditions such as diabetes, heart disease, and cancer.
This qHTS will be used to screen the Molecular Libraries Small Molecule Repository (MLSMR) as a concentration-titration series using the NCGC unique quantitative screening (qHTS) platform to find activators for EPAC1. In addition, this assay will also be used as a counterscreen for the EPAC2 qHTS. This fluorescent based assay is developed and validated for EPAC1 that measures exchange using EPAC effector Rap1 complex with BODIPY-GDP, a GDP analog with a tethered fluorophores. Activators are identified by monitoring the change in fluorescence signal as the exchanged free BODIPY-GDP has a reduced fluorescence compared to Rap1-bound BODIPY-GDP. Increase in signal (activation) is the desired outcome for the EPAC1 agonist while no activity in this assay is desired for the EPAC2 agonist counterscreen.
[1] de Rooij, J., Zwartkruis, F. J., Verheijen, M. H., Cool, R. H., Nijman, S. M., Wittinghofer, A., and Bos, J.L. (1998) Nature 396, 474-477.
Briefly, three uL of reagents (100 nM EPAC2, 250 nM RAP1B-BODIPY-GDP, 50 uM GDP) were dispensed into a 1536-well Greiner black solid-bottom medium binding assay plate. Controls and test compounds (23 nL) were transferred to the plate via a Kalypsys pin tool equipped with a 1536-pin array. The plates were centrifuged at 1,000 rpm for 15 seconds followed by 5 minute incubation at room temperature. The assay plates were read at 5 minute intervals for 30 minutes in the ViewLux plate reader using 480nm excitation and 540nm emission filters. The results were normalized to the agonist positive control of 6.5 mM cAMP.
As to `COc1ccccc1CNc1ncncc1-c1ccccc1CN(C)C`, the activation is -6.39%.

As for `COc1ccccc1-c1nccc(NCc2ccccc2)n1`, the activation is -0.806%.

Consider `CC[C@@]1(O)C(=O)OCc2c1cc1n(c2=O)Cc2cc3c([N+](=O)[O-])cccc3nc2-1`, for which the activation is 5.92%.

On to `O=C(CNC(=O)c1cccnc1)c1ccc(F)cc1`, for which the activation was -17.4%.

Consider `CN1CCN(c2ncc3nc(CCc4ccccc4)c(=O)n(Cc4cccs4)c3n2)CC1`, for which the activation is 14.9%.

On to `C=C[C@@H]1c2cc(C)ccc2N(S(=O)(=O)c2ccc(C)cc2)[C@H](c2ccc(OC(C)=O)cc2)C1(C#N)C#N`, for which the activation was -9.82%.

In the case of `CN(C)c1ccc(/C=C/c2ccnc3ccccc23)cc1[N+](=O)[O-]`, the activation is -6.84%.

As to `CC1CN(c2cc3c(cc2F)c(=O)c(C(=O)O)cn3-c2ccc(F)cc2F)CCN1` (stereo not drawn), the activation was -22.2%.

Regarding `CCCN1CCC(=O)N([C@H](CSc2ccccc2)c2ccccc2)CC1`, the activation was -10.4%.

Take `OC1CCN(Cc2ccc3c(c2)CN(Cc2ccc(Oc4ncccn4)cc2)CCO3)CC1`: the activation is -1.28%.

Regarding `[C-]#[N+]c1cc(-c2ccncc2)c(C)[nH]c1=O`, the activation is -4.45%.

For `CN(C)c1ccc(/C=C/c2c3c(nc4ccccc24)CCCC3)cc1`, the Potency was 44.7 µM (active).

Turning to `CC(=O)NCCNc1nc(-c2ccccc2CN(C)C)nc2ccccc12`, the activation is -19.9%.

Turning to `C=C1CCC(OC(C)=O)/C(C)=C/CC2[C@H]1CC2(C)C` (stereo partly drawn), the activation was -15.7%.

As to `Cc1ccc(C(C)CCN2CCOc3ccc(CN4CCOCC4)cc3C2)o1` (stereo not drawn), the activation is 1.95%.

Take `CC(C)C[C@@H](CO)N1CCN(Cc2cccc(C#N)c2)CCC1=O`: the activation was -27.7%.

In the case of `O=C1CCNCCN1[C@H](CO)c1ccccc1`, the activation is -16.1%.

`C/C1=C2N=C(/C=C3N=C(/C(C)=C4\[N-][C@@](C)([C@@H]5N=C1[C@](C)(CCC(=O)NCC(C)OP(=O)(O)O[C@H]1[C@@H](O)[C@@H](n6cnc7cc(C)c(C)cc76)O[C@@H]1CO)[C@H]5CC(N)=O)[C@@](C)(CC(N)=O)[C@@H]4CCC(N)=O)[C@@](C)(CC(N)=O)[C@@H]\3CCC(N)=O)C(C)(C)[C@@H]/2CCC(N)=O.CC(=O)O.[Co]` (stereo partly drawn): the Potency is 56.2 µM (active).

Take `CCN(CC)CCCC(C)Nc1ccnc2cc(Cl)ccc12` (stereo not drawn): the activation was -8.87% and 0.526% and -22.7%.

Regarding `CCCCCCCCCCCCCCCC[n+]1ccc(/C=C/c2c(C)[nH]c3ccccc23)cc1`, the activation was -30%.

With `CCCCC(=O)OCC(=O)[C@]1(O)Cc2c(O)c3c(c(O)c2[C@@H](O[C@H]2C[C@H](NC(=O)C(F)(F)F)[C@H](O)[C@H](C)O2)C1)C(=O)c1c(OC)cccc1C3=O`, the activation was -1%.

Turning to `Nc1ncnc2c1ncn2[C@@H]1O[C@H](COP(=O)(O)OP(=O)(O)OP(=O)(O)O)[C@@H](O)[C@H]1O`, the activation was 1.95%.

`OCCN(CCO)c1nc(N2CCCCC2)c2nc(N(CCO)CCO)nc(N3CCCCC3)c2n1`: the Potency is 112 µM (active) and 100 µM (active).

As for `Nc1ncnc2c1ncn2[C@@H]1O[C@H](COP(=O)(O)OP(=O)(O)OP(=O)(O)OP(=O)(O)OC[C@@H]2O[C@H](n3cnc4c(N)ncnc43)[C@@H](O)[C@H]2O)[C@@H](O)[C@H]1O`, the activation was 12.8% and -62.2%.

In the case of `COc1cccc(-c2ccc3ncnc(NCc4cccnc4)c3c2)c1`, the activation is -11%.

As for `C[N+]1(Cc2ccccc2)CCC(C(=O)OCC2CCCC2)CC1` (stereo not drawn), the activation was -12.2%.

With `COc1ccc(C(=O)C[n+]2cccc3cccc(O)c32)cc1`, the activation was -13.2%.

`Cc1cc2nc3c(=O)[nH]c(=O)nc-3n(C[C@H](O)[C@H](O)[C@H](O)CO)c2cc1C`: the Potency was 79.4 µM (active) and 100 µM (active).

As to `Cc1cnc(SCCN2CCOCC2)nc1C1CCCN(C(=O)c2cccc3c(C)c(C)[nH]c23)C1` (stereo not drawn), the activation was -5.56%.

As to `COCCn1c(=O)c(-c2ccc(F)cc2)nc2cnc(Nc3cccc(OC)c3)nc21`, the activation was 6.42%.

On to `CC(=O)N[C@@H]1C(O[C@H]2O[C@H](C(=O)O)C(O)[C@H](O)[C@H]2O)[C@H](O)[C@@H](CO)O[C@H]1O[C@@H]1C(C(=O)O)O[C@@H](O[C@H]2[C@H](O)[C@@H](CO)OC(O)[C@@H]2NC(C)=O)[C@H](O)[C@H]1O` (stereo partly drawn), for which the activation is -11.1%.

Regarding `CO[C@H]1[C@H](NC(=O)c2ccco2)c2ccccc2C12CCN(Cc1cnc(N(C)C)s1)CC2`, the activation is -21.4%.

For `CCCCCCC[n+]1ccc(/C=C/c2c(C)[nH]c3ccccc23)cc1`, the Potency is 25.1 µM (active).

For the molecule `COc1ccc(-c2nc3cnc(OC)nc3n(C[C@H]3CCCO3)c2=O)cc1`, the activation was -6.48%.

Take `O=C(NCc1nnc2n1CCN(C(=O)c1cccc(Cl)c1)CC2)C1CC1`: the activation is -2.97%.

Consider `FC(F)(F)C(Cl)Br` (stereo not drawn), for which the activation is -29.1%.

Turning to `C[C@]12CC[C@@H]3c4ccc(OC(=O)c5ccccc5)cc4CC[C@H]3[C@@H]1CC[C@@H]2O`, the activation is -2.11%.

Regarding `Nc1ccc2cc3ccc(N)cc3nc2c1`, the Potency is 89.1 µM (active).
